From PubChem BioAssay
HSP90 refold inh: blocks HSP90-mediated luciferase refolding in reticulocyte lysate | Rabbit reticulocyte lysate, luciferase refolding luminescence, 3 h | inhibition, % at 5.6 µM | 290,000 tested, 0.91% active;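 active = inhibition above the screen-wide mean plus 3 SD, computed separately per campaign, cut at about 16% in these data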;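 note: 0% = DMSO wells and 100% = 60 µM geldanamycin wells; inhibitors lower the luminescence because luciferase stays unfolded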
HSF1 inh: HSF1 inhibition; activity change, negative = inhibition, % at 7.5 µM (by protocol); 300,000 tested, 0.77% active; AID 2098; NIH3T3-HGL HSE-luciferase, MG132-induced, luminescence 8 h; active compounds read low;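 active = more than half of replicate wells show activity change below -50%, luminescence cut by over half; inconclusive = some wells, but at most half, below -50%; inactive = no replicate well below -50%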;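 note: luciferase reports HSF-1 transcriptional activity via heat shock element; 0% = median of DMSO wells and -100% = zero luminescence signal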
TROY signal inh: inhibitors of TROY-dependent NF-kB signaling | Q293 LMP1-TROYcd NF-kB luciferase reporter, 4 h | inhibition, % at 10 µM | 360,000 tested, 0.98% active;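 active = compounds whose plate-normalised and pattern-corrected inhibition of the luciferase reporter signal at the single screening dose is 50% or more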
EBV LMP1 NFkB: inhibitors of Epstein-Barr LMP1-induced NF-kappaB reporter; AID 504558; 350,000 tested, 0.69% active; inhibition, % at 12.5 µM; LMP1-induced NF-kappaB luciferase reporter cells, luminescence; in the data active = inhibition above about 41%; inconclusive = no clear call, values can overlap the other calls;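 note: 0% = neutral control wells and 100% = reference inhibitor control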
HSF-1 act: increases HSF-1 driven luciferase reporter signal; NIH3T3-HGL HSF-1 luciferase reporter, MG132, 8 h; 100% = twice DMSO control signal; activation, % at 9 µM; 300,000 tested, 1.7% active; AID 504408;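 active = mean replicate activation of at least 50% with a set share of replicates each reaching 50%; inconclusive = only one of those two conditions met; inactive = mean below 50% and too few replicates reaching it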;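 note: 0% = median of the neutral control wells and 100% = twice that signal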
TWEAK-Fn14 inh: inhibitors of TWEAK-Fn14 interaction signaling; AID 1159606; 360,000 tested, 2% active; inhibition, % at 10 µM; TWEAK-stimulated Fn14 reporter cells, luciferase luminescence, 8 h; in the data active = inhibition above about 50%
Numbers without * were called inactive; u = inconclusive; x = not tested or not shown; ! = not active in a repeat. This is a sample that favours compounds with a hit; in the whole collection about 4.7% have one here.

SMILES	HSP90 refold inh	HSF1 inh	TROY signal inh	EBV LMP1 NFkB	HSF-1 act	TWEAK-Fn14 inh
c1ccc(Cn2ccc(-c3cnc(-c4ccccc4)s3)n2)cc1	0.7	35.6	14.3	-31.1	74.3*	49.5
O=C(Nc1cc(Cl)cc(Cl)c1)c1cccc(OC(F)F)c1	0.2	12.1	39.0	3.2	36.2	59.5*
Clc1ccc(-c2csc(=Nc3cccnc3)n2CCCn2ccnc2)cc1Cl	-0.5	-14.4	45.6	30.0	-20.0	66.0*
Cc1ccccc1CC(=O)NCc1cccnc1	-1.6	0.3	13.5	66.8*	5.5	-14.4
COC(=O)CC1CC2(C(=O)OC)c3[nH]c4ccccc4c3CCN2C1=O (stereo not given)	x	x	10.2	x	x	16.0
O=C(NC1CCCCC1)C1CCCN1S(=O)(=O)c1cccc2nsnc12 (stereo not given)	0.9	8.0	5.2	-13.8	53.8*	8.9
CCC(C)(O)c1cnc(CC(C)C)c(=O)n1O (stereo not given)	x	x	-7.7	x	x	1.3
S=C(NCCCN1CCOCC1)N1CCN(c2nc(-c3ccc(Cl)cc3)cs2)CC1	-3.0	1.7	45.4	44.1*	6.7	36.7
COc1cc(OC)cc(C(=O)N[C@H](C(=O)OCC(=O)c2ccc(C)c([N+](=O)[O-])c2)C(C)C)c1	x	5.0	-6.2	84.1*	5.0	-9.4
O=[N+]([O-])c1ccc(N2CCN(Cc3ccccc3)CC2)c2c1no[n+]2[O-]	x	x	-15.0	-43.1	x	39.1
CCCCN(C(=O)COc1ccc(C)cc1OC)c1c(N)n(CCC)c(=O)[nH]c1=O	5.3	-69.1*	5.4	-2.3	-76.8	8.5
COC(=O)C1CCN(C(=O)CCCOc2ccccc2)CC1	1.0	7.7	-5.3	10.2	12.2	50.6*
Cc1ccc(C)c(NC(=O)CCc2nnc3ccc(NCc4ccco4)nn23)c1	-0.8	-66.5*	-10.4	-4.5	-73.3	21.6
CCc1ccc(N(C(=O)c2snc(C(N)=O)c2N)C(C(=O)NCCC(C)C)c2c[nH]c3ccccc23)cc1 (stereo not given)	0.9	13.7	22.1	-7.4	56.7*	-8.8
CC1(C(=O)Nc2ccc3c(c2)OCCO3)CCC(=O)N1CCc1c[nH]c2ccccc12 (stereo not given)	x	x	-1.2	x	x	-14.6
COc1nc(-c2ccccc2)ccc1-c1noc(-c2cccs2)n1	0.0	19.0	-61.5	-38.0	49.3	-22.9
COCCn1c(=O)[nH]c(=O)c2c1nc(-c1cc(Br)c3c(c1)OCO3)n2Cc1ccccc1	2.8	21.8	21.5	11.8	58.9*	-2.3
Cc1ccc(NC2Sc3ccccc3NC2=O)cc1 (stereo not given)	2.1	2.9	8.9	-1.4	17.0	56.0*
COc1ccc(-c2csc3ncnc(NCCCO)c23)cc1	3.4	-37.0	35.4	51.7*	-45.6	65.1*
CCOC(=O)CNC(=O)CSc1ccc2nnc(-c3ccc(F)cc3)n2n1	2.9	-5.2	-9.3	-0.1	-6.1	-3.2
C/C(CCc1oc2ccccc2c1-c1ccc(C)o1)=N/O	0.3	x	2.4	-7.4	x	5.7
C[C@@H]1CN([C@@H](C)CO)C(=O)CCCn2cc(nn2)CO[C@H]1CN(C)C(=O)Oc1ccccc1	x	x	24.9	-2.1	x	5.2
CN1C(=O)[C@H](Cc2ccc([N+](=O)[O-])cc2)NC1=S	0.1	0.0	27.9	16.9	9.6	50.7*
CC(=O)c1ccc(N2CCN(c3ccnc4cc(Cl)ccc34)CC2)cc1	2.1	-14.6	3.7	47.1*	-10.7	24.6
COc1ccc(C(=O)NCc2ccc3c(c2)cc(C)n3C)cc1OC	-4.1	-0.6	-14.2	3.8	16.3	-17.4
SMILES	HSP90 refold inh	HSF1 inh	TROY signal inh	EBV LMP1 NFkB	HSF-1 act	TWEAK-Fn14 inh
Cc1cc(NC(=O)C2(C)CCN2C(C)C)c2ccccc2n1 (stereo not given)	x	x	-1.7	x	x	0.2
Cc1[nH]n(-c2ccccc2)c(=O)c1C(C[N+](=O)[O-])c1ccc(Br)cc1 (stereo not given)	10.2	180.9	4.8	11.1	210.2*	14.4
COc1ccccc1NS(=O)(=O)c1cccc(NC(=O)Nc2ccccc2)c1	1.4	-3.4	45.7	-0.9	-12.0	33.9
c1cncc(-c2ccc3ncnc(NCc4cccs4)c3c2)c1	x	x	11.2	20.5	x	20.4
CCn1c(=O)c(C(=O)Nc2ccccc2F)c(O)c2ccccc21	-0.1	-77.8*	-1.5	-1.8	-82.0	-12.6
O=C(C[C@H]1C(=O)N(CCc2ccccc2)C[C@@H]1c1ccccc1)Nc1ccccc1	x	x	5.0	-3.3	x	1.3
Cc1cccc(C)c1NC(=O)c1csc([C@H]2C[C@H](O)[C@@H](CO)O2)n1	x	x	7.5	x	x	-2.0
O=C(Nc1ccc2nc([C@@H]3O[C@H](CO)[C@@H](O)[C@H](O)[C@H]3O)[nH]c2c1)NC(c1ccccc1)c1ccccc1	x	x	2.0	x	x	10.0
O=c1[nH]c(=O)n(C2CC(O)C(CO)O2)cc1I (stereo not given)	x	x	3.8	0.8	x	8.5
CCCCNC(=O)C1c2ccccc2OCC(=O)N1Cc1ccc2c(c1)OCO2 (stereo not given)	x	x	4.3	x	x	4.8
COC(=O)c1ccc(Cn2cnc3c(Cl)ncnc32)cc1	x	x	-12.2	3.7	x	26.6
O=C(C#Cc1cccc([N+](=O)[O-])c1)c1ccccc1	-2.4	61.5	63.1*	45.8*	96.7*	66.3*
O=c1c2c3c(sc2nc(NCCOCCO)n1Cc1ccco1)CCCCC3	3.0	-61.7*	-15.2	4.2	-62.2	-2.0
O=C(CCNC(=O)C1CCN(S(=O)(=O)c2ccc(F)cc2)CC1)NCc1ccc(F)cc1	-3.7	0.6	-9.0	-8.8	9.1	-4.8
Cc1occc1-c1nnc(SCC(=O)Nc2ccccc2)n1CCc1ccccc1	-0.3	3.3	-3.3	7.1	15.3	-11.0
Cc1ccccc1S(=O)(=O)N1C[C@H]2CON(C)[C@H]2C[C@H]1c1cccc(-c2ccc(C#N)cc2)c1	x	x	-6.3	2.3	x	0.4
OC(c1cccc(Cl)c1)c1ncc(-c2cccc3ccccc23)[nH]1 (stereo not given)	x	x	-4.7	x	x	-4.0
O=C(/C=C/c1ccccc1O)c1ccc(Cl)cc1	3.3	53.8	-1.1	5.3	u	-8.3
Cn1nnc2c[n+](CC(=O)c3ccc(Cl)cc3)cc(Br)c21	-3.4	7.6	-2.9	x	12.3	-5.6
COc1ccc(NC(=O)c2ccc(-c3c(C)noc3C)c3ccoc23)cc1	x	x	-5.7	x	x	-1.1
CCN(CC)CCC(=O)N1C/C(=C/c2ccccc2)C(=O)/C(=C\c2ccccc2)C1	x	7.3	62.7*	u	7.3	106.8*
Cc1cc2nc(Sc3c([N+](=O)[O-])nc(C)n3Cc3ccccc3)[nH]c2cc1C	5.9	77.3	31.6	-18.8	95.1*	83.5*
O=C(CCn1ccc2cc(S(=O)(=O)N3CCCC3)ccc21)NCCc1ccccc1	1.8	5.2	-4.3	71.6*	14.6	4.5
O=C(NC(=S)Nc1cc([N+](=O)[O-])ccc1O)c1ccc2c(c1)OCO2	10.1	9.4	69.9*	-30.0	21.6	70.9*
CCOc1cc(C(=O)OC(C)C(=O)Nc2ncc(Cl)cc2Cl)ccc1OCC(=O)N1CCOCC1 (stereo not given)	5.2	3.4	-3.0	60.8*	6.4	-14.7
Cc1ccccc1CSc1nnc([C@@H]2CCCN2)o1	0.1	9.1	-7.7	53.5*	7.5	-15.9
